Reference: PubChem BioAssay (NCI)
Compounds without any hit were thinned out: in the full panel of roughly 79,000, 15% have a hit. Unmarked numbers belong to inactive results. Active and inactive are the calls of the source. Rule as the data show it: active = growth inhibition above about 70%; inactive = the rest.

Columns and labels:
[1] = NCI Yeast Anticancer Drug Screen. Data for the rad52 strain (AID 147);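 also: 0% = growth of vehicle-treated control cultures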; conditions: S. cerevisiae rad52 mutant growth inhibition, stronger effect = higher value
Method in brief: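 Vehicle-treated cultures served as the reference for growth inhibition of compound-exposed yeast bearing a DNA repair mutation.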

[2] = NCI Yeast Anticancer Drug Screen. Data for the wt1 strain (AID 149);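 also: 0% = growth of vehicle-treated wt1 cultures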; conditions: S. cerevisiae wt1 strain (SPY 50644) growth inhibition, stronger effect = higher value
Method in brief: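 Growth inhibition read against vehicle controls after compound exposure of the wt1 yeast strain.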

[3] = NCI Yeast Anticancer Drug Screen. Data for the rad50EPP+ strain (AID 151);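 also: 0% = growth of vehicle-treated control cultures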; conditions: S. cerevisiae rad50 mutant strain, stronger effect = higher value
Method in brief: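 In this screen, rad50EPP+ yeast were exposed to compounds. Growth inhibition was scored against vehicle-treated controls.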

[4] = NCI Yeast Anticancer Drug Screen. Data for the mgt1 strain (AID 153); conditions: S. cerevisiae mgt1 mutant growth inhibition, stronger effect = higher value
Method in brief: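 mgt1 strain exposed; growth vs vehicle control recorded as inhibition.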

[5] = NCI Yeast Anticancer Drug Screen. Data for the rad50 strain (AID 155);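 also: 0% = growth of vehicle-only cultures of the same strain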; conditions: S. cerevisiae rad50 strain growth inhibition, stronger effect = higher value
Method in brief: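 Readout: growth inhibition relative to vehicle-treated cultures. Compound exposure was carried out in a genetically defined yeast strain deficient in DNA damage repair.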

[6] = NCI Yeast Anticancer Drug Screen. Data for the mec2-1 strain (AID 157); conditions: S. cerevisiae mec2-1 strain, stronger effect = higher value
Method in brief: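 Vehicle-treated cultures served as reference for growth inhibition of compound-exposed mec2-1 yeast.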

[7] = NCI Yeast Anticancer Drug Screen. Data for the rad14 strain (AID 159);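 also: 0% = growth of vehicle-treated control cultures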; conditions: S. cerevisiae rad14 strain growth inhibition, stronger effect = higher value
Method in brief: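 Growth inhibition vs vehicle controls; genetically altered yeast strain (DNA damage repair defect) treated with test compounds.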

[8] = NCI Yeast Anticancer Drug Screen. Data for the sgs1 mgt1 strain (AID 161);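 also: 0% = growth of cultures given vehicle only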; conditions: S. cerevisiae sgs1 mgt1 strain, stronger effect = higher value
Method in brief: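 Genetically altered yeast, compound exposure, growth inhibition relative to vehicle.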

[9] = NCI Yeast Anticancer Drug Screen. Data for the CLN2oe strain (AID 163);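 also: 0% = growth of vehicle-only control cultures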; conditions: S. cerevisiae CLN2oe strain, stronger effect = higher value
Method in brief: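 Inhibition relative to vehicle-treated yeast is reported. Cells: strain with genetic alteration in cell-cycle control, grown with compound.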

[10] = NCI Yeast Anticancer Drug Screen. Data for the cln2 rad14 strain (AID 165);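 also: 0% = growth equal to vehicle treated cultures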; conditions: S. cerevisiae cln2 rad14 strain, stronger effect = higher value
Method in brief: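 Each compound was tested on cln2 rad14 yeast. Inhibition of growth was calculated against vehicle-exposed controls.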

[11] = NCI Yeast Anticancer Drug Screen. Data for the bub3 strain (AID 167); conditions: S. cerevisiae bub3 mutant strain, stronger effect = higher value
Method in brief: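 Readout: yeast growth inhibition, expressed relative to vehicle-only wells. The test organism is a mutant strain from a panel with lesions in DNA repair or checkpoint genes.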

[12] = NCI Yeast Anticancer Drug Screen. Data for the wt2 strain (AID 169);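 also: 0% = growth of vehicle-treated yeast cultures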; conditions: S. cerevisiae wt2 strain growth inhibition, stronger effect = higher value
Method in brief: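 Inhibition of yeast growth was determined after compound treatment, normalised to controls receiving only vehicle.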

[13] = NCI Yeast Anticancer Drug Screen. Data for the mlh1 strain (AID 171);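 also: 0% = growth of vehicle-treated control cultures of the same strain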; conditions: S. cerevisiae mlh1 strain growth inhibition, stronger effect = higher value
Method in brief: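 Vehicle-normalised growth inhibition of a repair- or checkpoint-altered yeast strain following compound treatment.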

[14] = NCI Yeast Anticancer Drug Screen. Data for the sgs1 strain (AID 173);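 also: 0% = growth of vehicle-only control cultures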; conditions: S. cerevisiae sgs1 mutant, stronger effect = higher value
Method in brief: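 Screen format: yeast with repair or checkpoint alterations, compound exposure, growth read relative to vehicle.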

[15] = NCI Yeast Anticancer Drug Screen. Data for the mlh1 rad18 strain (AID 175); conditions: S. cerevisiae mlh1 rad18 strain growth inhibition, stronger effect = higher value
Method in brief: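 Vehicle-treated cultures served as the reference for growth inhibition in a yeast strain carrying DNA damage repair alterations exposed to each compound.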

[16] = NCI Yeast Anticancer Drug Screen. Data for the rad18 strain (AID 177); conditions: S. cerevisiae rad18 mutant growth inhibition, stronger effect = higher value
Method in brief: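 Test articles were incubated with altered yeast defective in DNA damage repair. Results are given as inhibition of growth versus vehicle.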

[17] = at 5.0 µM (retest, dose inferred, filed as 0.5)
[18] = at 50.0 µM (retest, dose inferred, filed as 5.0)

S=C(S)NCC1CCC(CNC(=S)S)CC1 (stereo not given)
growth inhibition ([1]; at 1.2 µM): -10%
growth inhibition ([1]; at 3.7 µM): -12%
growth inhibition ([1]; at 11.0 µM): -12%
growth inhibition ([1]; at 33.0 µM): 20%
growth inhibition ([1]; at 100.0 µM): 81% (active)
growth inhibition ([2]; at 1.2 µM): -11%
growth inhibition ([2]; at 3.7 µM): -5%
growth inhibition ([2]; at 11.0 µM): -5%
growth inhibition ([2]; at 33.0 µM): 20%
growth inhibition ([2]; at 100.0 µM): 77% (active)
growth inhibition ([3]; at 1.2 µM): -3%
growth inhibition ([3]; at 3.7 µM): 3%
growth inhibition ([3]; at 11.0 µM): 24%
growth inhibition ([3]; at 33.0 µM): 41%
growth inhibition ([3]; at 100.0 µM): 81% (active)
growth inhibition ([4]; at 1.2 µM): -8%
growth inhibition ([4]; at 3.7 µM): 0%
growth inhibition ([4]; at 11.0 µM): 5%
growth inhibition ([4]; at 33.0 µM): 18%
growth inhibition ([4]; at 100.0 µM): 89% (active)
growth inhibition ([5]; at 1.2 µM): 8%
growth inhibition ([5]; at 3.7 µM): 3%
growth inhibition [5, 17]: 31%
growth inhibition ([5]; at 11.0 µM): -4%
growth inhibition ([5]; at 33.0 µM): 22%
growth inhibition [5, 18]: 98% (active)
growth inhibition ([5]; at 50.0 µM): 67%
growth inhibition ([5]; at 100.0 µM): 83% (active)
growth inhibition ([6]; at 1.2 µM): -9%
growth inhibition ([6]; at 3.7 µM): -2%
growth inhibition [6, 17]: 64%
growth inhibition ([6]; at 11.0 µM): 5%
growth inhibition ([6]; at 33.0 µM): 43%
growth inhibition [6, 18]: 98% (active)
growth inhibition ([6]; at 50.0 µM): 59.1%
growth inhibition ([6]; at 100.0 µM): 94% (active)
growth inhibition ([7]; at 1.2 µM): 13%
growth inhibition ([7]; at 3.7 µM): 19%
growth inhibition ([7]; at 11.0 µM): 13%
growth inhibition ([7]; at 33.0 µM): 27%
growth inhibition ([7]; at 100.0 µM): 92% (active)
growth inhibition [8, 17]: -13%
growth inhibition [8, 18]: 61%
growth inhibition ([9]; at 1.2 µM): 0%
growth inhibition ([9]; at 3.7 µM): 12%
growth inhibition ([9]; at 11.0 µM): 13%
growth inhibition ([9]; at 33.0 µM): 18%
growth inhibition ([9]; at 100.0 µM): 70% (active)
growth inhibition [10, 17]: -7%
growth inhibition [10, 18]: 46%
growth inhibition ([11]; at 1.2 µM): 16%
growth inhibition ([11]; at 3.7 µM): -10%
growth inhibition [11, 17]: 19%
growth inhibition ([11]; at 11.0 µM): 19%
growth inhibition ([11]; at 33.0 µM): 63%
growth inhibition [11, 18]: 77% (active)
growth inhibition ([11]; at 100.0 µM): 93% (active)
growth inhibition ([12]; at 1.2 µM): -15%
growth inhibition ([12]; at 3.7 µM): -20%
growth inhibition ([12]; at 11.0 µM): -13%
growth inhibition ([12]; at 33.0 µM): 28%
growth inhibition ([12]; at 100.0 µM): 83% (active)
growth inhibition ([13]; at 1.2 µM): -4%
growth inhibition ([13]; at 3.7 µM): 15%
growth inhibition ([13]; at 11.0 µM): 5%
growth inhibition ([13]; at 33.0 µM): 32%
growth inhibition ([13]; at 100.0 µM): 71% (active)
growth inhibition ([14]; at 1.2 µM): -3%
growth inhibition ([14]; at 3.7 µM): 14%
growth inhibition ([14]; at 11.0 µM): 16%
growth inhibition ([14]; at 33.0 µM): 48%
growth inhibition ([14]; at 100.0 µM): 87% (active)
growth inhibition [15, 17]: 44%
growth inhibition [15, 18]: 99% (active)
growth inhibition ([15]; at 50.0 µM): 43.5%
growth inhibition ([16]; at 1.2 µM): 2%
growth inhibition ([16]; at 3.7 µM): 6%
growth inhibition ([16]; at 11.0 µM): 16%
growth inhibition ([16]; at 33.0 µM): 18%
growth inhibition ([16]; at 100.0 µM): 78% (active)
